Results on 40 molecules are retold here after PubChem BioAssay (EPA / NIEHS).

Active and inactive are the calls of the source. How the source made its calls: active means hit-call score of the fitted dose curve at least 0.9, where 1 is the maximum; inactive means score below 0.9.

A short description of the experiment: ATG_M_06_CIS: Attagene CIS-FACTORIAL HepG2 Assay for M06 Transcription Factor (Internal Marker) (AID 2282950). The following applies: HepG2 Attagene CIS-FACTORIAL M06 internal marker reporter; actives raise or lower the signal. As to the method:
ATG_CIS is a cell-based, multiplexed-readout assay that uses HepG2, a human liver cell line, with measurements taken at 24 hours after chemical dosing in a 24-well plate.ATG_M_06_CIS is one of 52 assay component(s) measured or calculated from the ATG_CIS assay. It is designed to make measurements of mRNA induction, a form of inducible reporter, as detected with fluorescence intensity signals by Reverse transcription polymerase chain reaction (RT-PCR) and Capillary electrophoresis technology.Data from the assay component ATG_M_06_CIS was analyzed into 1 assay endpoint. This assay endpoint, ATG_M_06_CIS, was analyzed with bidirectional fitting relative to DMSO as the negative control and baseline of activity. Using a type of inducible reporter, measures of mRNA for gain or loss-of-signal activity can be used to understand the background control at the transcription factor-level as they relate to the gene . Furthermore, this assay endpoint can be referred to as a secondary readout, because this assay has produced multiple assay endpoints where this one serves a background control function. To generalize the intended target to other relatable targets, this assay endpoint is annotated to the background measurement intended target family, where the subfamily is internal marker.
Human liver HepG2 cells are transiently transfected with multiple reporter transcription units (MRTUs) in 6-well plates using FuGene 6 reagent (Roche; 3 ml FuGene/1 mg DNA). The MRTU constructs are regulated by a cis-regulating element (promoter). […] A major difference between the CIS and TRANS system is that in CIS activities of endogenous TFs are measured, whereas the TRANS assay evaluates changes in activities of exogenous, chimeric NR-Gal4 proteins. […] At the end of 24 hour incubation, total RNA was isolated using TriZol reagent (Invitrogen). The isolated RNA is then reverse-transcribed using oligo(dT) primer and Mo-MLV reverse transcriptase (Invitrogen) with DNAse I (Ambion) treatment for 30 min. The one-tenth of the produced cDNA was amplified by PCR using Taq DNA polymerase (Invitrogen) and two reporter sequence-specific primers. The PCR products were fluorescently labeled by primer extension with 6-arboxyfluorescein (6-FAM) 5'-labeled reporter sequence-specific primer (2 min at 95 C, 20 s at 68 C and 10 min at 72 C) and these products were digested with 5U of HpaI (New England Biolabs) for 2h at 37 C. The fragments were purified using Qiaquick PCR columns (Qiagen), analyzed on an ABI 3130xL genetic analyzer (Applied Biosystems) with peak positions identified by using a set of X-rhodamine (ROX)-labeled MapMarker1000 molecular weight standards (BioVentures). The raw capillary electrophoresis data was processed using Attagraph software (Attagene).
Regarding `CCC(=NOC/C=C/Cl)C1=C(O)CC(C2CCOCC2)CC1=O` (stereo not given), the molecule was classed as inactive.
With `CC1(C(=O)Nc2ccc(O)c(Cl)c2Cl)CCCCC1`, the outcome was inactive.
The result for `CCc1cnc(C2=NC(C)(C(C)C)C(=O)N2)c(C(=O)O)c1` (stereo not given) reads “inactive”; that for `CCOP(=O)(NC(C)C)Oc1ccc(SC)c(C)c1` (stereo not given), “inactive”.
Turning to `C#CC(C)(C)NC(=O)c1cc(Cl)cc(Cl)c1`, the outcome was inactive.
The result for `Nc1c(Cl)cc([N+](=O)[O-])cc1Cl` reads “inactive”.
The result for `C[Si](Cn1cncn1)(c1ccc(F)cc1)c1ccc(F)cc1` reads “inactive”; that for `CCOP(=S)(OCC)SCCSCC`, “inactive”; that for `COc1cccc(C(=O)NN(C(=O)c2cc(C)cc(C)c2)C(C)(C)C)c1C`, “inactive”.
`Cc1ccn2nc(S(=O)(=O)Nc3c(F)cccc3F)nc2n1`: the molecule was called inactive.
In the case of `CC(=NC#N)N(C)Cc1ccc(Cl)nc1`, the molecule was classed as inactive.
Next, `CCOP(=S)(OCC)Oc1ccc([N+](=O)[O-])cc1`: “inactive”.
The result for `CN(C)[C@@H]1C(=O)C(C(N)=O)=C(O)[C@@]2(O)C(=O)C3=C(O)c4c(O)cccc4[C@@](C)(O)[C@H]3[C@H](O)[C@@H]12` reads “inactive”.
Turning to `CNC(=O)ON=C(C)SC`, the molecule was classed as inactive.
The result for `CC(C)[C@H](C(=O)O[C@H](C#N)c1cccc(Oc2ccccc2)c1)c1ccc(Cl)cc1` reads “inactive”; that for `CN1COCN(Cc2cnc(Cl)s2)C1=N[N+](=O)[O-]`, “inactive”.
Consider `CCOC(=O)COc1cc(-c2nn(C)c(OC(F)F)c2Cl)c(F)cc1Cl`, for which the molecule was called inactive.
Next, `CNc1cnn(-c2cccc(C(F)(F)F)c2)c(=O)c1Cl`: “inactive”.
Next, `O=C(O)c1cc(Oc2ccc(C(F)(F)F)cc2Cl)ccc1[N+](=O)[O-]`: “inactive”; `CCOP(=S)(OCC)Oc1cc(C)nc(C(C)C)n1`: “inactive”.
Take `Cc1nn(-c2cc(NS(C)(=O)=O)c(Cl)cc2Cl)c(=O)n1C(F)F`: the result was inactive.
The result for `S=C1NCCN1` reads “inactive”.
For `C=C(C)[C@H]1Cc2c(ccc3c2O[C@@H]2COc4cc(OC)c(OC)cc4[C@@H]2C3=O)O1`, the result was inactive.
Take `CCCCN(CC)c1c([N+](=O)[O-])cc(C(F)(F)F)cc1[N+](=O)[O-]`: the molecule was called inactive.
The result for `CSc1nnc(C(C)(C)C)c(=O)n1N` reads “inactive”.
In the case of `N#CSCSC#N`, the call was inactive.
Take `CC(Oc1cccc(Cl)c1)C(=O)O` (stereo not given): the molecule was called inactive.
In the case of `CN(C)C(=O)Nc1cccc(C(F)(F)F)c1`, the call was inactive.
As for `CCCCOC(=O)[C@@H](C)Oc1ccc(Oc2ccc(C#N)cc2F)cc1`, the result was inactive.
The result for `CCOP(=S)(OCC)OC(Cl)C(Cl)(Cl)Cl` (stereo not given) reads “inactive”; that for `CCOP(=S)(OCC)Oc1ccc2c(C)c(Cl)c(=O)oc2c1`, “inactive”.
On to `CC(C)N(C(=O)SCC(Cl)=C(Cl)Cl)C(C)C`, for which the outcome was inactive.
Regarding `COc1ccc(C(=CC(=O)N2CCOCC2)c2ccc(Cl)cc2)cc1OC`, the molecule was called inactive.
Turning to `COP(=O)(OC)SCn1c(=O)oc2cc(Cl)cnc21`, the result was inactive.
For the molecule `CCc1cccc(C)c1N(C(=O)CCl)C(C)COC` (stereo not given), the result was inactive.
As for `CCCSP(=O)(OCC)SCCC`, the result was inactive.
The result for `CCC(CC)Nc1c([N+](=O)[O-])cc(C)c(C)c1[N+](=O)[O-]` reads “inactive”.
The result for `CCOP(=O)(OCC)Oc1cc(C)nc(C(C)C)n1` reads “inactive”.
Turning to `CCOC(=O)CC(SP(=O)(OC)OC)C(=O)OCC` (stereo not given), the result was inactive.
The result for `CCCCSP(=O)(SCCCC)SCCCC` reads “inactive”.
